# Bioassay records from PubChem BioAssay.
# MARV entry inh: Marburg virus entry inhibition; Marburg virus pseudotyped entry inhibition, cell reporter; Potency, µM (titrated, usually from 37.8 µM), inactives show top-dose activity change, negative = inhibition, actives largely listed as inhibitors; actives 1.8% (n = 300,000); AID 540276; calls by dose curve; tested in HEK293 cells; note: potency is the fitted concentration of half-maximal effect
# FMDV antiviral: foot and mouth disease virus antiviral activity. FMDV antiviral cell-based qHTS. Potency, µM (series often up to 57.9 µM), for the others: top-dose activity change, negative = inhibition, usual class: inhibitors. actives 1.2% (n = 410,000). AID 1159524; calls by dose curve; tested in HEK293T cells; note: read-out not given here; potency is the fitted concentration of half-maximal effect; nearly all actives have a fitted effect of over 45% in size
# HCV inhibitor: blocks hepatitis C virus. Huh7.5.1 HCVcc-Cre infection, luciferase reporter, 44 h. Potency, µM (series often up to 41.8 µM), for inactives: at the highest dose activity change, negative = inhibition, usual class: inhibitors. actives 3.4% (n = 340,000); active = well fitted inhibition curve with a large enough effect; inconclusive = small, poorly fitted or top-dose-only effect, or another doubt; inactive = no such curve, though single readings can be large or run the other way; note: potency is the fitted concentration of half-maximal effect
#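 Compounds are dispensed onto cells plated 4 h earlier at 1,000 per well, with HCVcc-Cre virus (about 0.5 moi) added next. Following 44 h of culture, luminescent signal is measured for 15 sec after 15 min with substrate at room temperature.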
# HCMV inh: human cytomegalovirus inhibition | HFF cells, HCMV-luciferase reporter, 72 h; stronger effect = lower value | activity change, negative = inhibition, % at 57.5 µM | actives 4.5% (n = 410,000) | AID 1259415; in the data active = activity change below about -60%; inconclusive = no clear call, values can overlap the other calls; inactive = above about -39%
#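 Steps: HFFs plated, 16 h 37C; compounds added; HCMV-luciferase added to MOI 1 PFU/cell; 72 h 37C; OneGlo reagent, 5 min room temperature; luminescence read, normalized to controls.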
# LASV entry inh: Lassa virus entry inhibition. Lassa virus pseudotype entry inhibition, cell reporter. Potency, µM (series often up to 37.9 µM), for the others: at the top dose activity change, negative = inhibition, most hits filed as inhibitors. actives 1.2% (n = 300,000); calls by dose curve; tested in HEK293 cells; note: potency is the fitted concentration of half-maximal effect; nearly all actives have a fitted effect of over 50% in size
# * marks the source's active call; other numbers are inactive results; ? = inconclusive; · = no result shown; [ ] = remark or other dose. A selection: hits, their analogues and other compounds. The true share with any hit is near 7.9%. % is set by controls: 0 for no effect and ±100 for the full control effect.
SMILES,MARV entry inh,FMDV antiviral,HCV inhibitor,HCMV inh,LASV entry inh
COc1ccc(S(=O)(=O)N(C)C)cc1NC(=O)CN1CCN(C(=O)C2CC2)CC1,·,-1.9%,10µM*,-7.6,·
C=CCN(Cc1ccc(OC)c(OC)c1)C(=O)c1cc2cc(F)ccc2[nH]1,·,-13.8%,?,74.6,·
Cc1ccc(OCCn2cnc3c2c(=O)n(C)c(=O)n3C)cc1,-15.0%[46.1 µM],?,3.55µM*,-76.1*,-13.6%
CCOC(=O)Cn1nc(NC(=O)COc2ccc(F)cc2)cc1C,-5.5%,3.7%,·,-5.1,15.4%
COc1cccc(NC(=O)CSc2nccn2C2CCCC2)c1,·,47.5%,·,-18.9,10.9%[46.1 µM]
Cc1ccsc1C(=O)C1CCCN(Cc2cn(C)nc2C)C1 (centres undefined),-7.0%[46.1 µM],-1.6%,5.6%,2.5,2.8%
Cc1cc(-c2nn(-c3ccccc3F)cc2CN2CCCC(CO)C2)c(C)s1 (centres undefined),5.62µM*,-4.9%,?,-85.8*,?
COc1ccc(C(c2c(C)[nH]n(-c3ccccc3)c2=O)c2c(C)[nH]n(-c3ccccc3)c2=O)cc1OC,-1.2%,-12.8%,3.5%,-11.1,12.5%
CC(C)CC(=O)Nc1ccc(Nc2ccccc2)cc1,?,27.7%,2.82µM*,36.0,3.55µM*
Cn1c(-c2cccc(C(F)(F)F)c2)cc2cnc(Nc3ccc(F)cc3)cc21,·,·,·,-5.9,·
O=C(Nc1nc2ccccc2n1CCN1CCOCC1)c1cn(-c2ccccc2)nc1-c1ccccc1,?,0.0%,10µM*,?,?
COc1cccc(C(=O)NCc2ccco2)c1,·,13.5%,5.7%,14.3,·
Cc1ccc2nc(N(CCCN(C)C)C(=O)c3ccc(S(=O)(=O)N4CCc5ccccc5C4)cc3)sc2c1,?,?,?,-103.1*,?
COCCn1c(=NC(=O)CCS(=O)(=O)c2ccccc2)sc2cc(C(=O)OC)ccc21,·,-4.2%,9.7%,-1.7,·
CN(C)CCCN(C(=O)c1ccc(S(=O)(=O)N2CCc3ccccc3C2)cc1)c1nc2ccc(F)cc2s1,?,-23.3%,?,14.5,?
CC(C)(C)c1ccccc1OCCCCCNCCO,?,-22.6%,7.94µM*,-33.0,?
Cc1ccccc1-c1nc(-c2ccccn2)no1,?,6.31µM*,4.8%,-7.9,1.26µM*
CC(C)C(=O)N1CCN(c2ccc(NC(=O)c3cccs3)cc2Cl)CC1,·,?,10µM*,-85.5*,·
COc1ccc(-c2cc(NC=O)c3ncc(-c4cccc(C(=O)NCCN(C)C)c4)n3c2)cc1,·,-4.9%,·,-65.6*,·
COc1ccccc1NC(=O)c1ccc(N2CC3CC(C2)c2cccc(=O)n2C3)c(NC(=O)c2ccncc2)c1 (centres undefined),·,-6.8%,-13.1%,10.5,·
CC(C)(O)C#Cc1ccc(CN2CCCC(CO)(Cc3cccc(Cl)c3)C2)cc1 (centres undefined),?,-22.0%,?,-82.0*,?
COc1ccc(/C=N/NC(=O)c2cccnc2)cc1COc1ccc([N+](=O)[O-])cc1,?,28.2µM*,-10.4%,?,?
CCc1ccn2cc(-c3cc(-c4ccccc4)no3)nc2c1,·,3.16µM*,10µM*,-95.3*,·
CCN(C(=O)c1cc2c(C)nc3ccccc3c2o1)c1cc(Cl)ccc1OC,12.6µM*,?,10µM*,?,?
COc1cccc(OC)c1C(=O)Nc1nc(-c2ccccc2)cs1,-9.6%[46.1 µM],-4.0%,?,-30.5,-7.2%[46.1 µM]
SMILES,MARV entry inh,FMDV antiviral,HCV inhibitor,HCMV inh,LASV entry inh
Oc1ccccc1-[n+]1c(-c2ccccc2)cc(-c2ccccc2)cc1-c1ccccc1,·,28.2µM*,·,-83.9*,·
Cc1ccc2nc(-c3ccc4c(c3)OCCO4)cn2c1,?,3.16µM*,-9.8%,-103.2*,1µM*
CCOC(=O)N1C(=O)[C@@](c2ccc(Cl)cc2)(C(C)C)N1C(=O)OCC,·,?,53.4%,44.0,·
Cc1ccc(NC(=O)CCCN2C(=O)C(c3ccccc3)Oc3cccnc32)c(C)c1 (centres undefined),·,-12.4%,·,?,·
CS(=O)(=O)c1ccc(C(=O)Nc2cc(S(C)(=O)=O)ccc2Cl)cc1,-5.7%,?,16.9%,?,21.8%
Cc1ccc(OCC(=O)NN=C2c3ccccc3-c3ccccc32)cc1,?,3.2%,14.1µM*,-19.5,-11.1%
COc1ccccc1/C=C/C(C)=O,?,?,-11.3%,?,?
CN(C)CCCNc1nccc(-c2c(-c3ccc(F)cc3)nn3cc(C(F)(F)F)ccc23)n1,·,·,·,·,22.3µM*
CC1CCc2c(C(=O)OCC(=O)Nc3cccc(S(=O)(=O)N4CCCCCC4)c3)csc2C1 (centres undefined),?,-13.5%,7.08µM*,?,15.3%
COc1ccc(Cn2cnc3cnc(Nc4ccc(C(=O)N(C)C)cc4)cc32)cc1OC,·,·,·,1.7,·
Cc1ccc2nc(SCC(=O)c3ccc4c(c3)NC(=O)CO4)[nH]c2c1,-1.2%,-13.2%,?,33.2,0.9%
COc1cccc(/C=C/C(=O)OCC(=O)c2ccc(S(=O)(=O)N3CCCCC3)cc2)c1OC,·,-18.7%,-11.7%,-23.6,·
COc1ccccc1/C=C/CN1CCCC(CO)(Cc2cccc(Cl)c2)C1 (centres undefined),12.6µM*,?,?,-15.4,14.1µM*
COc1ccc(N2CCN(c3ncnc4scc(-c5ccc(C)cc5)c34)CC2)cc1,?,?,?,-64.1*,10µM*
COc1cc(CN2CCc3ccc(NC(=O)CCc4ccccc4OC)cc3C2)ccc1O,·,-0.7%,?,-10.2,·
COc1ccc2c(c1)CCC1C2CC[C@@]2(C)C(O)CCC12 (some centres undefined),·,11.5%,·,·,·
Cc1ccc2ccc3ccc(C)nc3c2n1,·,-24.0%,0.316µM*,-94.1*,·
Cc1ccc(CSc2nnc([C@@H]3CCCN3C(=O)OC(C)(C)C)o2)cc1,·,-28.4%,22.4µM*,-15.5,·
Cc1ccc(CCNC(=O)c2c(C)oc3nc(C)nc(N4CCOCC4)c23)cc1,·,-7.9%,·,57.1,-17.3%[46.1 µM]
Cc1ccc(CNC(=O)c2nnc(CS(=O)(=O)c3ccccc3)o2)cc1,·,-2.5%,2.1%,25.5,·
COc1ccc(/C=C/CN2CCCC(CO)(Cc3cccc(Cl)c3)C2)cc1 (centres undefined),6.31µM*,-10.1%,-8.4%,-25.8,10µM*
CCCCOc1ccc(-c2nc(-c3cccnc3)no2)cc1,?,-27.0%,-0.9%,40.9,-2.0%
COc1ccccc1NC1=CC(=O)CC(c2ccccc2)C1 (centres undefined),-15.3%,3.0%,30.7%,58.1,7.31µM*
COc1ccc(Nc2ncnc3scc(-c4ccc(OC)cc4)c23)cc1,7.31µM*,?,6.31µM*,?,?
COc1ccc(-c2ccccc2)cc1NC(=O)C1(C)CCN1C(=O)C(C)C (centres undefined),·,-22.1%,·,-12.4,·
Clc1ccc(-c2cc(-c3ccccc3)on2)cc1,·,51.1%,?,70.1,·
COc1ccc(-n2c(CN3CCOCC3)nc3ccc([N+](=O)[O-])cc3c2=O)c(OC)c1,18.6%[46.1 µM],-6.8%,-14.0%,51.1,29.8%[46.1 µM]
Cc1cc(N(C)C)ccc1N=Nc1ccc2ncccc2c1,·,15.0%,?,129.6,·
